# From PubChem
# p53ts 39C kill – kills p53ts cells at the nonpermissive temperature. Potency, µM (titrated, usually from 46.1 µM), actives largely listed as cytotoxic. H1299-p53A138V viability at 39C, ATP luminescence, 24 h. hit rate 1.5% among 130,000; note: nearly all actives have a fitted effect of over 55% in size
# p53ts 32C kill – cytotoxicity in p53ts cells at permissive temperature; AID 924; hit rate 0.93% among 130,000; H1299-p53A138V at 32C, ATP luminescence viability, 24 h; Potency, µM (titrated, usually from 46.1 µM), actives largely listed as cytotoxic; note: nearly all actives have a fitted effect of over 55% in size
#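 Viability by ATPlite luminescence after 24 h compound treatment (up to 46 uM) at the permissive 32C. Cells are H1299 carrying p53 A138V. Scale runs from DMSO basal to 100 uM tamoxifen as full kill; AC50 from Hill fits.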
# IkB sig inh – inhibitors of IkB signaling in ABC-DLBCL cells; Potency, µM (top dose mostly 57.1 µM); AID 445; hit rate 0.04% among 110,000; ABC-DLBCL IkBa-CBG/CBR dual luciferase ratio, 4 h; response scale: scaled: untreated 0%, proteasome inhibitor 100%; active = well fitted curve in the direction sought with a large enough effect in the signal ratio, not every such curve was filed as active; inconclusive = small, poorly fitted or top-dose-only effect, or a change in a side signal; the % refers to the signal ratio;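 note: the direction sought is a rising ratio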
#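 Curves were fitted separately to fusion (green), unfused (red) and ratio luminescence, then classed by r2, magnitude and activity. Cells: OCI-Ly3, 4 h compound plus doxycycline at 37C; 10 uM MG-132 defined full response.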
# Peg3 imprint – inducers of genomic imprint erasure in mouse ES cells; mouse ES Peg3-LacZ reporter, beta-gal luminescence, 40 h; hit rate 0.02% among 110,000; Potency, µM (titrated, usually from 60.7 µM), most hits filed as activators
#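 Readout: BetaGlo luminescence (5 min, room temp) for LacZ from the normally silent maternal Peg3 allele in female Peg3LacZ-Neo ES cells. Cells 300/well, 40 h, 37C, 5% CO2. Data normalized per plate to negative controls.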
# Numbers stand for hits; – = inactive; ? = inconclusive; · = no result given; ! = not active in a repeat; [ ] = another dose, or the depositor's remark. Most compounds without a hit are left out; they make up all but 1.8% or so of the library. Unless noted, calls come from the whole dose curve; as a rule, active = well fitted curve in the direction sought with a large enough effect; inconclusive = small, poorly fitted or top-dose-only effect, or another doubt; inactive = no such curve, though single readings can be large; an effect the other way counts as inactive or inconclusive.
SMILES,p53ts 39C kill,p53ts 32C kill,IkB sig inh,Peg3 imprint
Cc1ccc(C(C)C)c(OCC(=O)Nc2cc(-c3nc4ccccc4[nH]3)ccc2C)c1,10µM,?,?,–[10.9 µM]
CC[C@@H](C)[C@H]1O[C@]2(CC[C@@H]1C)C[C@@H]1C[C@@H](C/C=C(\C)[C@@H](O[C@H]3C[C@H](OC)[C@@H](O[C@H]4C[C@H](OC)[C@@H](O)[C@H](C)O4)[C@H](C)O3)[C@@H](C)/C=C/C=C3\CO[C@@H]4[C@H](O)C(C)=C[C@@H](C(=O)O1)[C@]34O)O2,·,·,·,–
Cc1cc(C)n(-c2ccc(C(=O)Nc3ccccn3)cc2)n1,10µM,12.6µM,?,–
CCOc1ccc(NC(=O)Cn2c(=O)n(-c3ccccc3)c(=O)c3c4c(sc32)CCCC4)cc1,–,–,–,–[10.9 µM]
CCCOc1ccc(N2C(=O)CC(SCCN)C2=O)cc1 (stereo not given),10µM,13µM,–,–
COc1cccc(C(=O)Cn2c(=N)n(C)c3ccccc32)c1,5.01µM,3.16µM,?,–
C=Cc1ccc(Cn2c(C(=O)O)c(CNCCc3ccccc3)c3ccc(C)cc32)cc1,?,–,?,–[10.9 µM]
Cc1ccc(Cl)cc1Nc1nn2c(=O)c3ccc(C(=O)NCc4ccc(F)cc4)cc3nc2s1,12.6µM,–,?,–[10.9 µM]
Oc1c(I)cc(I)c2cccnc12,7.9µM,?,·,–
Nc1nc(-c2ccc3c(c2)OCCO3)cs1,?,?,–,–
COc1cccc(NC(=O)N(Cc2cn(C)c3ccccc23)C2CCCCC2)c1,?,–,?,–[10.9 µM]
COC(=O)c1c(NC(=O)c2cc(=O)c3ccc(C)c(C)c3o2)sc2c1CCCC2,–,–,–,–[10.9 µM]
Cc1cc(C)c(S(=O)(=O)Nc2ccccc2C(=O)O)cc1C,–,–,·,·
Cc1noc(C)c1-c1ccc2ncnc(NC3CC3)c2c1,–,–,?,–
Cc1cc(N2CCN(C)CC2)nc2ccc(NC(=O)Nc3ccccc3)cc12,?,?,–,–[10.9 µM]
Cc1ccc(Nc2c(-c3c[nH]c4ccccc34)nc3cc(C)ccn23)cc1,?,–,?,–[10.9 µM]
COc1ccccc1/C=C/c1nc2ccccc2n1C(C)C,16µM,?,–,–[10.9 µM]
CCn1c(CNC(=O)c2ccc(OC)cc2)nnc1SCC(=O)Nc1ccccc1,–,–,–,–[10.9 µM]
C[C@@]12CCC(=O)C=C1CC[C@@H]1[C@@H]2[C@H](O)C[C@]2(C)[C@@H]1CC[C@]2(O)C(=O)CO,·,·,0.079µM!,–
Cc1ccc(-c2nnc(Nc3ccccc3)o2)cc1,3.16µM,3.16µM,?,–
COc1ccc(/C=C/C(=O)c2cccs2)cc1OC,16µM,13µM,·,–
COCCNc1nc(-c2ccc(N(C)C)cc2)nc2ccccc12,10µM,12.6µM,–[11.4 µM],–
CCc1ccc2oc(-c3cc(N)cc(C)c3O)nc2c1,?,?,?,–
O=C(NCCS(=O)(=O)N1CCN(c2ccc(F)cc2)CC1)c1cc(=O)c2ccccc2o1,–,–,–,–[10.9 µM]
COc1ccc2c(c1)sc(N)[n+]2Cc1cc(C)cc2cccnc12,11µM,–,·,·
SMILES,p53ts 39C kill,p53ts 32C kill,IkB sig inh,Peg3 imprint
COc1ccc(CC(=O)Nc2sc3c(c2C(=O)Nc2cccc(C)c2)CCCCC3)cc1,10µM,–,?,–[10.9 µM]
CCNC(=O)c1c(NC(=O)c2nc(S(=O)(=O)CC)ncc2Cl)sc2c1CCCC2,3.2µM,?,?,–[10.9 µM]
Cc1ccc(Nc2ncnc3c2nc2n3CCCC2)c(Br)c1,·,10µM,·,·
O=C(Nc1ccccn1)c1ccc2ccccc2n1,15.8µM,15.8µM,?,–
COCCNC(=O)CSc1nnc(NC(=O)Nc2ccc(C)cc2)s1,?,11.2µM,–,–[10.9 µM]
Cc1oc(-c2ccc3c(c2)OCCO3)cc1C(=O)O,?,20µM,?,–
COc1cccc(NC2CC(=O)N(CCc3ccccc3)C2=O)c1 (stereo not given),–,–,–,–
Cc1cc(NC(=O)c2ccc(S(=O)(=O)N(C)C)cc2)no1,–,–,–,–
CCOC(=O)c1ccc(OCC(=O)c2ccc(O)cc2O)cc1,12.6µM,12.6µM,–,–
Cc1ccc(NC(=O)Cn2c(=O)c(C(F)(F)F)nc3ccccc32)c(C)c1,–,–,–,–[10.9 µM]
Cc1cccc2c1-c1sc(C(=O)NCCCN3CCN(c4ccccc4F)CC3)cc1CO2,16µM,–,?,–[10.9 µM]
CCC1Oc2ccc(C)cc2N(CC(=O)NCc2ccc(F)cc2)C1=O (stereo not given),–,–,–,–[10.9 µM]
COc1ccc(OCC(O)Cn2c(=N)n(CCN3CCCCC3)c3ccccc32)cc1 (stereo not given),13µM!,–,–,–
CSc1ccc2c(c1)[C@H](N1CCN(C)CC1)Cc1ccccc1S2,32µM,25µM!,?,–
O=C(Cn1c(=O)c2ccccc2n(CC(=O)Nc2ccc(F)cc2)c1=O)NCCc1ccccc1,–,–,?,–[10.9 µM]
Cc1ccccc1Nc1nn2c(=O)c3ccc(C(=O)NCc4cccs4)cc3nc2s1,–,–,?,–[10.9 µM]
CCC(c1nnnn1Cc1ccccc1)N(Cc1ccco1)Cc1cc2cc(OC)ccc2[nH]c1=O (stereo not given),–,–,3.98µM,·
O=C(CSc1c2c(nc3ccccc13)CCC2)Nc1ccc(F)cc1F,–,–,?,–[10.9 µM]
c1ccc2c(NC3CCNCC3)nc(-c3ccoc3)nc2c1,–,–,–[11.4 µM],–
CCOc1ccc(CCNC(=O)c2cc3cc4cc(OC)ccc4nc3s2)cc1OCC,–,–,–,–[10.9 µM]
Cc1ccc(CNC(=O)c2cc3ccc4cccnc4c3[nH]2)cc1,–,–,?,–[10.9 µM]
Cc1ccc(NC(=O)CSC2=Nc3ccccc3C3=NC(Cc4ccccc4)C(=O)N23)cc1C (stereo not given),–,–,–,–[10.9 µM]
Cc1cc2nc(-c3ccc(SCC(=O)N4CCN(C(=O)c5ccco5)CC4)nc3)[nH]c2cc1C,5µM,6.3µM,?,–
COC(=O)N(/C=C/c1ccc(OC)cc1)CCc1ccc(OC)c(OC)c1,–[9.22 µM],–[9.22 µM],·,·
CC[N+](CC)(CC)CCOc1ccc(/C=C\c2ccccc2)cc1,?,–,–,–
SMILES,p53ts 39C kill,p53ts 32C kill,IkB sig inh,Peg3 imprint
CCc1ccc(-n2c(=O)c3c(C)c(C)sc3n(CC(=O)NCc3ccc(C)cc3)c2=O)cc1,–,–,–,–[10.9 µM]
COc1ccc(-c2noc(Cn3c(=O)c4ccccc4n(CC(=O)Nc4cccc(C(F)(F)F)c4)c3=O)n2)cc1,–,–,?,–[10.9 µM]
Cc1cc(C)n(C(C)n2nc(C)cc2C)n1,–,–,–,–
COc1cccc(C(=O)COC(=O)C(C)N2C(=O)c3ccccc3C2=O)c1 (stereo not given),–,–,–,–
COc1cccc(NC(=O)CSc2nnc(-c3cccc(OC)c3)o2)c1,10µM,12.6µM,?,–[10.9 µM]
COc1ccc(NC(=O)c2ccc3c(c2)OCO3)cc1Cl,13µM,5µM,–,–
COc1ccccc1NC(=O)NCCN1CCN(c2cccc(Cl)c2)CC1,–,–,–,–[10.9 µM]
Cc1ccc(NC(=O)c2cccc(Cl)c2)nc1,–,–,–,–
CCOc1ccc(CNC(=O)CSc2nnc(C)c3c(C)n(-c4ccccc4)nc23)cc1,25µM,–,–,–[10.9 µM]
CCCC(=O)NC(c1cccs1)c1cc([N+](=O)[O-])c2cccnc2c1O (stereo not given),–,·,·,·
COc1ccc(C(=O)Nc2noc3ccccc23)cc1,6.3µM,3.2µM,?,–[10.9 µM]
Cc1cc(N)n2ncc(-c3cccc(Br)c3)c2n1,–,–,–,–
CCCCN(C)CC(O)Cn1cc(/C=C/C(=O)c2ccc(OC)c(OC)c2)c2ccccc21 (stereo not given),16µM,20µM,?,?
COc1ccc(C(=O)CC2(O)C(=O)N(Cc3ccccc3)c3ccc(Br)cc32)cc1 (stereo not given),13µM,–,?,–[10.9 µM]
